A selection: hits, their analogues and other compounds. The true share with any hit is near 4%.
TROY signal inh: blocks TROY-dependent signaling in reporter cells; 360,000 tested, 0.98% active; AID 1347056; inhibition, % at 10 µM; Q293 LMP1-TROYcd NF-kB luciferase reporter, 4 h;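 active = compounds whose plate-normalised and pattern-corrected inhibition of the luciferase reporter signal at the single screening dose is 50% or more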
TWEAK Fn14 block: TWEAK-Fn14 signaling inhibition; inhibition, % at 10 µM; 360,000 tested, 2% active; TWEAK-stimulated Fn14 reporter cells, luciferase luminescence, 8 h; in the data active = inhibition above about 50%
KKLEB cytotox: CF airway cell cytotoxicity counter-screen. activity change (cytotoxicity), % at 5 µM. KKLEB CF airway cells viability, ATPlite luminescence, overnight; stronger effect = lower value; cells stimulated with P. aeruginosa culture filtrate. 360,000 tested, 0.36% active;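 active = corrected activity change at or below -50% at 5 µM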
CF NFkB block: cystic fibrosis NF-kB activation inhibition | KKLEB NF-kB-GFP reporter, PAF-induced, GFP fluorescence overnight | inhibition, % at 5 µM | 360,000 tested, 0.86% active | AID 588850;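 active = at least 50% inhibition at 5 µM, scaled per plate between neutral and stimulator controls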;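 note: PAF is a Pseudomonas aeruginosa culture filtrate used as stimulus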
HIF-2a inh: HIF-2a inhibition; 786-0 RCC cells HIF-2a reporter, luciferase luminescence, overnight; inhibition, % at 18.8 µM; 360,000 tested, 0.72% active;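 active = inhibition of the luminescence signal of 40% or more relative to plate controls, in a single-dose primary screen at 18.75 µM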
Peg3 promoter: reduces Peg3 promoter-driven luciferase expression in HeLa. HeLa PEG-Prom luciferase reporter, luminescence, overnight. inhibition, % at 20 µM. 360,000 tested, 1.7% active. AID 588405;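 active = inhibition of at least 50% at 20 µM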
Of the large screens only hits and unclear results are named; the others gave an inactive call.

COc1ccc2nc(NC(=O)c3cccc(-c4cc5ccccc5oc4=O)c3)sc2c1	KKLEB cytotox -54, CF NFkB block 60, Peg3 promoter 99
Cc1cc(O)ccc1Nc1cc(-c2cccc(N)c2)ncn1	none
COc1cc(CNc2ncnc3c2ncn3[C@H]2CN(Cc3ccc(-c4ccccc4)cc3)C[C@@H](CO)O2)cc(OC)c1OC	TWEAK Fn14 block 69
CN(C(=O)c1cc(COc2ccc(F)c(F)c2)on1)C1CCOC1 (centres undefined)	none
CN(C)S(=O)(=O)c1ccc(C(=O)NCCOc2ccccc2)cc1	none
CC1CCc2c(sc3ncn(CC(=O)N=Nc4c(O)[nH]c5ccccc45)c(=O)c23)C1 (centres undefined)	none
CC(C)OP(=O)(OC(C)C)C1(NS(=O)(=O)c2ccc(Cl)cc2)C=C(Cl)C(=O)C(Cl)=C1	none
CCCc1ccc(S(=O)(=O)N2CCN(C(C)C(=O)NCc3ccc(OC)cc3)CC2)cc1 (centres undefined)	none
CC(=O)Nc1ccc(Nc2cc(-c3ccccc3)nc3ncnn23)cc1	none
Cc1noc(C)c1CSCC(=O)OCC(=O)Nc1sccc1C#N	none
Cc1ccccc1-n1c(C)cc(/C=C2/C(=N)N3C(c4ccccc4)=CSC3=NC2=O)c1C	TWEAK Fn14 block 55
Cc1ccc(C(=O)O/N=C(\N)c2ccccn2)cc1C	TROY signal inh 80.9, TWEAK Fn14 block 99.0, Peg3 promoter 76.0
Cc1cccc(N2CCN(C(=O)CN3C(=O)NC4(CCCCCC4)C3=O)CC2)c1C	none
O=C(Nc1ccc2c(c1)OCCO2)c1[nH]c(C(F)(F)F)nc1-c1ccccc1	TROY signal inh 81, TWEAK Fn14 block 90
O=C(Nc1cccc2c1CCCC2)c1cc([N+](=O)[O-])ccc1Cl	TWEAK Fn14 block 51
CN(Cc1ccc(Cl)cc1)C(=O)CCl	KKLEB cytotox -57, CF NFkB block 50
O=C(CN1c2ccccc2Sc2ccccc21)NNC(=O)Nc1ccc(Cl)cc1	none
CCCC(=O)NC(c1ccc2c(c1)OCO2)c1cc(Cl)c2cccnc2c1O (centres undefined)	Peg3 promoter 55
Cc1ccc(S(=O)(=O)C[C@@H]2OC[C@H](C)N2S(=O)(=O)c2ccc(C)cc2)cc1	none (no result: TROY signal inh, TWEAK Fn14 block, KKLEB cytotox, CF NFkB block, Peg3 promoter)
CC(C)Nc1nc(NCCN2CCCC2)c2sc(-c3ccccc3)cc2n1	none
Cn1ncc2c(N3CCN(c4ccc(Cl)c(Cl)c4)CC3)ncnc21	TWEAK Fn14 block 85, Peg3 promoter 100
Cn1nc(C(F)(F)F)c(/C=N/OC(=O)c2ccccc2)c1SCc1ccccc1Cl	Peg3 promoter 53
O=C(Cc1ccc(Cl)cc1)OCC(=O)N1CCCCCC1	none
COc1cc(C(=O)NCCOc2cc(C)ccc2C(C)C)cc(OC)c1OC	TWEAK Fn14 block 62
Cc1ccc(SC2=C(Sc3ccc(C)cc3)C(=O)c3ccccc3C2=O)cc1	TROY signal inh 60
Cc1ccc(NC(=O)/C(=C/c2cccc([N+](=O)[O-])c2)NC(=O)C2CCCCC2)c(C)c1	Peg3 promoter 59
COc1ccc(-c2nc(NC(=O)c3ccc(OCC(=O)N4CCOCC4)c(OC)c3)sc2C)cc1	TWEAK Fn14 block 58, Peg3 promoter 66
CCOC(=O)CCc1cnccc1-c1cccc(OC)c1O	none
CCCN(CCC)CC(O)Cn1cc(/C=C/C(=O)c2ccccc2)c2ccccc21 (centres undefined)	none
O=C(CN(C(=O)c1csnn1)c1cccc(Cl)c1)NC1CCCCC1	none
Cc1cccc(/C(N)=N/OC(=O)c2ccc3c(c2)OCO3)c1	TWEAK Fn14 block 63
COc1ccc(-c2cc(C(=O)Nc3cccc(O)c3)no2)cc1	TWEAK Fn14 block 67
Cc1ccc(NC(=O)c2sc(Cl)nc2C)c(C)c1	none
COC(=O)[C@@]12C[C@@H](CC(=O)NCCC(C)C)C(=O)N(CCc3ccc(OC)c(OC)c3)C1=CCC(C)(C)C2	none (no result: TROY signal inh, TWEAK Fn14 block, KKLEB cytotox, CF NFkB block, Peg3 promoter)
COc1ccc(CN2CCN(Cc3c[nH]c4ccccc34)CC2)cc1OC	none
COc1ccc(C(C)(C)C)cc1NC(=O)CCNC(=O)c1ccco1	TWEAK Fn14 block 91
Cc1cn(CC(=O)N[C@H](C)c2cccc3ccccc23)c(=O)[nH]c1=O	none
CC(=O)ON=C1C=CC(=C(C#N)c2ccccc2)C=C1	CF NFkB block 80
CN(C)c1nc(-c2ccccn2)nnc1-c1ccccc1	Peg3 promoter 52.7
N=C1SCC(=O)N1c1ncc(Cc2ccc(F)cc2)s1	TWEAK Fn14 block 103
Cc1cc(C(=O)N/N=C2\CC(=O)CC(C)(C)C2)c(C)n1-c1ccccc1	TROY signal inh 53
O=C(COC(=O)c1ccc(OC(F)F)cc1)NCCC1=CCCCC1	none
COc1ccc2cc(/C=C/C(=O)N3CCN(CC(=O)N4CCCCCC4)CC3)ccc2c1	none
CC(=O)c1ccc(OCC(=O)Nc2ccc3c(c2)OCO3)cc1	none
Nc1nc2ccc(Cl)cc2cc1C(=O)NCCc1c[nH]c2ccccc12	TWEAK Fn14 block 52 (no result: KKLEB cytotox, CF NFkB block, Peg3 promoter)
CC(=O)c1ccc(NC(=S)NCc2ccc(Cl)cc2Cl)cc1	TROY signal inh 56.7
Cc1ccc(C(C)C)c(OCc2ccc(C(=O)N/N=C/c3cccc(O)c3O)cc2)c1	HIF-2a inh 71
COc1nc(N/N=C/c2ccc(-c3ccccc3[N+](=O)[O-])o2)nc(N2CCOCC2)n1	none
O=C1CSC(=S)N1c1cccc(O)c1	TWEAK Fn14 block 76, HIF-2a inh 48
CCOc1ccc(CC(=O)N/N=C/c2sccc2C)cc1	none
S=C(Cc1ccccc1)Nc1ccccc1	none
O=C(O)Cc1cccc(=O)c(O)c1C(=O)O	none
Cc1ccc2c(c1)c1c(n2CC(O)CNC2CCCCC2)CCCC1 (centres undefined)	Peg3 promoter 101.5
COc1cc(CNCCNC(=O)c2nonc2N)ccc1OCc1ccc(Cl)cc1	Peg3 promoter 88
O=[N+]([O-])c1ccc(-[n+]2ccc3ccccc3c2)c([N+](=O)[O-])c1	TWEAK Fn14 block 56.7, KKLEB cytotox -81.0, CF NFkB block 81.8, Peg3 promoter 95.5
C[C@@H]1COC(=O)[C@H](Cc2ccc(F)cc2)C/C=C\C[C@@H](CC(=O)N[C@H](CO)Cc2ccccc2)C(=O)N1	none
CCN(CC(=O)Nc1c(F)cccc1F)C(=O)CN1C(=O)NC2(CCCC2)C1=O	none
CCC(C)(C)NC(=O)C1CCN(c2nc(OC)nc(OC)n2)CC1	none
COc1cccc(NC(=O)c2ccc3c(c2)OCCO3)c1	TWEAK Fn14 block 57

High-throughput results (PubChem)
